An excerpt weighted towards active compounds, which were near 3.9% of everything screened.
GDH-TPI inh: GDH-TPI coupled enzyme inhibition counter-screen; inhibition, % at 4.8 µM; 360,000 tested, 1.2% active; AID 588335; GDH-TPI coupled enzyme counterscreen, NADH absorbance;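 note: 0% = DMSO wells and 100% = wells lacking the enzyme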
FBA Mtb inh: Mtb fructose-bisphosphate aldolase inhibition; purified M. tuberculosis FBA, fluorescence read-out; 360,000 tested, 2.3% active; inhibition, % at 1 µM; P9WQA3; in the data active = inhibition above about 27%;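 note: 0% = vehicle and 100% = reference inhibitor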
Target sequence (P9WQA3 whole entry, looked up): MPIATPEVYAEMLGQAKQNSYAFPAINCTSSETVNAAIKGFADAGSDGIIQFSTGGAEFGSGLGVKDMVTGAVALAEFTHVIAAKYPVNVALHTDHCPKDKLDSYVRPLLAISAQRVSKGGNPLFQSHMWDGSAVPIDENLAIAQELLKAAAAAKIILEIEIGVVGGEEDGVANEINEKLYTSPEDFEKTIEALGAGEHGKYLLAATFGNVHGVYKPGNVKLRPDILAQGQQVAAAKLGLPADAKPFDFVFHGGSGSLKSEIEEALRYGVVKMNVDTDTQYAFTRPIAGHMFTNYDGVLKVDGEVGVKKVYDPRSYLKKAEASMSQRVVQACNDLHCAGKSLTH
CCHFV vOTU inh: CCHFV vOTU protease inhibition; Pep-AMC fluorescence; inhibition, % at 11.5 µM; 370,000 tested, 0.55% active; AID 651958; note: 0% = vehicle wells with enzyme and 100% = no enzyme wells
Vc quorum ag: inducers of Vibrio cholerae quorum light production without autoinducers; V. cholerae BH1578 lux reporter, luminescence, 6 h; activation, % at 18.7 µM; 350,000 tested, 0.16% active; in the data active = activation mostly above about 9.7%, no sharp cut-off
* marks the source's active call; other numbers are inactive results; i = inactive; x = not tested or not shown; + = active, no number. Cut-off read from the data, not from the text of the source, unless noted: active = inhibition above about 30%; inactive = the rest.

SMILES	GDH-TPI inh	FBA Mtb inh	CCHFV vOTU inh	Vc quorum ag
COc1ccccc1CNC(=O)c1c(N)n(CCCN2CCOCC2)c2nc3ccccc3nc12	14	82*	-50	i
Cc1cc(=O)oc2cc(OCC(=O)N/N=C/c3ccccc3O)ccc12	2	2	16	0
Cc1cccc2cc(-c3nc4ccc(C(=O)O)cc4[nH]3)c(=O)oc12	31*	34*	x	-8
O=c1cc(NCc2ccccc2)c2ccccc2o1	-2	-2	0	i
COCCCNc1oc(-c2ccccc2OC)nc1C#N	40*	+	-111	i
Cc1ccc(S(=O)(=O)Nc2nc3ccccc3nc2NCc2ccco2)cc1	32*	22	-11	i
NC(c1csc(Nc2ncccn2)n1)C1CCCCC1 (centres undefined)	15	1	5	-1
OCCC1CN(CC2CC2)CCN1Cc1ccc(F)c(F)c1 (centres undefined)	5	1	-10	0
COc1ccc(CCN2C(=S)N(C)C(=O)C2CC(=O)Nc2ccc(OC)cc2)cc1 (centres undefined)	7	-1	2	i
Cc1c(C)c2ccc(OCC(=O)Nc3nccs3)cc2oc1=O	17	65*	-17	i
C=C(C)CSc1nc2ncc(Cl)cc2[nH]1	10	-3	-2	x
CCn1c(SCc2nc3ccccc3s2)nnc1-c1cccs1	-6	3	-14	0
CCC(=O)Oc1ccc2c(c1)OC1(OC(C)=O)OC(C)CC1=C2C (centres undefined)	21	+	-403	0
COCCCn1c(=O)c2sccc2n2c(CCCC(=O)NCC3CCCO3)nnc12 (centres undefined)	-9	4	-6	-2
Cc1nc(N2CCOCC2)c2c(C)c(C(=O)Nc3ccccc3Cl)sc2n1	31*	-3	-12	-1
CCC(NC(=O)NCc1ccccc1)(C(F)(F)F)C(F)(F)F	1	2	-7	0
COc1cc2c(cc1OC)C(CCc1ccccc1)=NCC2	24	158*	-248	i
NC(=O)c1ccc(NC(=O)COC(=O)C23CC4CC(CC(C4)C2)C3)cc1	6	-5	-1	i
COc1ccc(NC(=O)c2sc3nc(-c4cccnc4)ccc3c2N)cc1OC	43*	-1	-3	i
CC(/C=N/NC(=O)Cc1cccs1)=C\c1ccco1	34*	-2	15	i
Cc1ccc(OCc2nc(C#N)c(NCCCn3ccnc3)o2)cc1	7	0	4	0
COc1ccc(CN(C(=O)c2cc(=O)c3ccccc3o2)C2CCS(=O)(=O)C2)cc1OC (centres undefined)	6	-3	1	i
COC(=O)Cc1cc(=O)[nH]c(Nc2nc3ccccc3o2)n1	37*	9	1	i
O=C(COC(=O)c1ccc(S(=O)(=O)N2CCOCC2)cc1)NCc1ccco1	12	2	-9	-3
Cc1nc(CC(=O)c2ccc(O)cc2O)cs1	33*	-1	12	i
SMILES	GDH-TPI inh	FBA Mtb inh	CCHFV vOTU inh	Vc quorum ag
C=CCN(CC=C)c1nc2ccccc2nc1C(C#N)C(=O)OC(C)C (centres undefined)	10	36*	-8	i
COc1ccccc1/C=C/C(=O)Nc1cccnc1	35*	2	-7	0
COCCNc1nc(Nc2ccc(C(=O)OC)cc2)c2sccc2n1	31*	5	-4	i
O=C(O)COCC(=O)Nc1ccc2c(c1)ncn2CCc1ccccc1	-4	-1	-1	1
CCOc1cc(/C=C2\C(=O)N(c3ccc(C(N)=O)cc3)N=C2C)ccc1OC(=O)c1cccs1	-7	1	x	0
COc1ccc(NC(=O)NCCCCc2ccccc2)cc1OC	4	0	8	i
Cn1cc(/C=N/NC(N)=S)c2ccccc21	37*	1	14	0
Cc1ccn2cc(-c3ccc(NC(=O)c4ccco4)cc3)nc2c1	33*	0	0	-1
COc1ccc(CNCc2c(O)c(Cl)cc3c(C)c(C)c(=O)oc23)c(OC)c1	18	+	-371	-1
COc1ccc(-c2nc3ccccc3nc2-c2ccccc2)cc1OC	31*	-2	-6	i
CSc1ccc(CN2C(=O)NC3(CCCCC3)C2=O)cc1	-2	-2	2	-1
Cc1ccc(/C=N/Nc2nncc(-c3ccccc3)n2)o1	44*	-3	7	0
Cc1oc2cc3oc(=O)c(CCC(=O)NCCCN4CCCC4=O)c(C)c3cc2c1C	15	15	-28	-1
Cc1cnc(NC(=O)c2sc(Nc3ccccc3)nc2N)o1	31*	-1	6	-1
COc1cc(/C=N/Nc2nc3c(c(=O)n(C)c(=O)n3C)n2Cc2ccccc2)ccc1OC(=O)c1ccco1	33*	1	-3	0
CC(=O)c1ccc(C(=O)N2CCc3c([nH]c4ccccc34)C2c2ccccn2)s1 (centres undefined)	0	0	4	-2
O=C(/C=C\Nc1ccc(S(=O)(=O)Nc2ncccn2)cc1)c1cccc2ccccc12	55*	4	14	-1
CC(=O)c1ccc(N2CCN(Cc3nc4ccccc4[nH]3)CC2)cc1	10	-1	-2	0
COCCCn1c(-c2ccco2)nc2ccccc2c1=O	11	0	-15	i
Cc1nc(CC(=O)c2c(C)cc(O)cc2O)cs1	37*	0	-3	0
Cc1ccc(-c2nc(CCNC(=O)c3ccco3)cs2)cc1	-11	1	-6	i
Cc1cc(=O)oc2c3c(cc(OCC(=O)NC(Cc4ccc(Cl)cc4)C(=O)O)c12)OC(C)(C)CC3 (centres undefined)	14	+	-188	0
COC(=O)c1ccc(Cn2cc(C(F)(F)F)cc([N+](=O)[O-])c2=O)cc1	9	-3	-4	+
C/C(=N\N(C)C)C1=C(O)c2ccccc2C1=O	4	-1	0	0
O=C1CC(c2cccc(O)c2)Oc2ccccc21 (centres undefined)	10	0	11	0
SMILES	GDH-TPI inh	FBA Mtb inh	CCHFV vOTU inh	Vc quorum ag
O=C(NCC1COc2ccccc2O1)c1ccc(NC(=O)C(c2ccccc2)c2ccccc2)cc1 (centres undefined)	-5	3	5	0
Cc1ccc(NC(=O)c2cccc(OCc3c(C)noc3C)c2)cc1S(=O)(=O)Nc1ccccc1Cl	-1	0	8	i
Cc1ccc2[nH]c(=O)c(-c3noc(C(C)C)n3)cc2c1	10	21	-24	0
COc1ccc(CCNC(=O)Nc2ccc3c(c2)c(=O)n(C)n3Cc2ccc(F)cc2)cc1OC	10	118*	-115	0
COc1cc(SC)ccc1C(=O)Nc1ncc(C)s1	18	2	5	0
Cc1cccn2c(=O)c3cc(C#N)c(=NC(=O)c4ccccc4)n(Cc4ccco4)c3nc12	16	182*	-198	2
COc1ccc(CNc2oc(-c3cccc4ccccc34)nc2C#N)cc1	10	147*	-53	-1
COc1cc2ccccc2cc1C(=O)N/N=C/c1cccs1	35*	4	19	-6
